# The panel holds about 79,000 compounds, 15% with a hit somewhere; the sample as a whole holds those more often. Values without a mark were called inactive. The source made the active and inactive calls. Rule as the data show it: active = growth inhibition above about 70%; inactive = the rest.
# Legend:
# [1] = NCI Yeast Anticancer Drug Screen. Data for the rad50 strain (AID 155);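 also: 0% = growth of vehicle-only cultures of the same strain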; details: S. cerevisiae rad50 strain growth inhibition; at 50.0 µM; stronger effect = higher value
# How it was run: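 Readout: growth inhibition relative to vehicle-treated cultures. Compound exposure was carried out in a genetically defined yeast strain deficient in DNA damage repair.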
# [2] = NCI Yeast Anticancer Drug Screen. Data for the mec2-1 strain (AID 157); details: S. cerevisiae mec2-1 strain, at 50.0 µM, stronger effect = higher value
# How it was run: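 Test agents were screened against the mec2-1 yeast strain, with defined DNA repair or cell cycle alteration. Growth was scored as inhibition against vehicle-only controls.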
# [3] = NCI Yeast Anticancer Drug Screen. Data for the sgs1 mgt1 strain (AID 161);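 also: 0% = growth of cultures given vehicle only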; details: S. cerevisiae sgs1 mgt1 strain, at 50.0 µM, stronger effect = higher value
# How it was run: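 Genetically altered yeast, compound exposure, growth inhibition relative to vehicle.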
# [4] = NCI Yeast Anticancer Drug Screen. Data for the cln2 rad14 strain (AID 165);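 also: 0% = growth equal to vehicle treated cultures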; details: S. cerevisiae cln2 rad14 strain, at 50.0 µM, stronger effect = higher value
# How it was run: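 Growth of compound-exposed yeast (cln2 rad14 genotype) measured and expressed as inhibition relative to vehicle.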
# [5] = NCI Yeast Anticancer Drug Screen. Data for the bub3 strain (AID 167); details: S. cerevisiae bub3 mutant strain, at 50.0 µM, stronger effect = higher value
# How it was run: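 Readout: yeast growth inhibition, expressed relative to vehicle-only wells. The test organism is a mutant strain from a panel with lesions in DNA repair or checkpoint genes.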
# [6] = NCI Yeast Anticancer Drug Screen. Data for the mlh1 rad18 strain (AID 175); details: S. cerevisiae mlh1 rad18 strain growth inhibition; at 50.0 µM; stronger effect = higher value
# How it was run: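 In this whole-cell yeast screen, a strain with altered DNA damage repair is challenged with compound, and its growth is measured against matched vehicle-treated controls.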
SMILES,growth inhibition [1],growth inhibition [2],growth inhibition [3],growth inhibition [4],growth inhibition [5],growth inhibition [6]
COc1ccc2c(c1)SC1=NNC(=O)CN12,-21.6%,-27.6%,-9.45%,-39.1%,-12.2%,-22.9%
O=C1CCc2c(Cl)sc(Cl)c21,20.1%,5.5%,13.8%,-32.2%,4.1%,9.95%
CN(C)CC(CN(C)C)C(O)c1ccccc1 (stereo unspecified),2.4%,-11.5%,-6.35%,12%,-4.8%,-13.1%
N#CC1CCCC/C1=N/NC(N)=O (stereo unspecified),-11.9%,-6.65%,-13.6%,-6.05%,-6.65%,-6%
O=C1CSC(=S)N1,-8.05%,-7.9%,13.3%,10.8%,-7.15%,20.9%
COC(=O)C1CCC(=O)N1C(c1ccc(OC)cc1)c1ccc(OC)cc1 (stereo unspecified),-26.6%,25.6%,13.4%,12.6%,8.3%,6.7%
CCCCCCCCC(C)(C)O,-3.15%,-3.55%,-1.25%,3.05%,5.65%,-4.45%
COc1cc(NC(C)CCCN)c2nccc(C)c2c1 (stereo unspecified),16.2%,12.2%,-27.1%,-8.15%,-62.5%,-36.9%
O=C1CCC2CN(C(=O)c3ccccc3)CCC2C1 (stereo unspecified),8.75%,7.7%,21.1%,3.1%,16.6%,22.2%
Cc1ccnc(N=C(N)Nc2cc(C)ccn2)c1,19.6%,26.4%,13.1%,11.2%,6.75%,8.85%
Cc1ccc(S(=O)(=O)N/N=C/c2cc([N+](=O)[O-])ccc2O)cc1,5%,3.4%,10.1%,14.8%,9.5%,28.9%
Cc1cc(C)c(OCC(O)CO)c(C)c1 (stereo unspecified),2.45%,-26.1%,14.7%,-10.1%,5.9%,-8.8%
NNC(=O)c1c(-c2cccnc2)cnc2ccccc12,-29.4%,-20.6%,-29.3%,-6.8%,-4.8%,-31.4%
CC(=O)N/N=C1\NN(C(C)=O)C2(S1)C(=O)Nc1ccccc12 (stereo unspecified),7.7%,52%,68.8%,78.5% (active),51.8%,33.1%
CSC(=S)Nc1cc(C)cc(C)n1,29.8%,17.7%,62.1%,38%,42.8%,60.8%
COc1ccc(CCNC(=S)NN)cc1OC,-15.7%,-23.6%,-7.35%,-23.5%,-17%,-28.7%
COc1ccc(CCN=Cc2ccc(Cl)cc2)cc1OC,-3.55%,-28.4%,15.4%,-1.2%,-17.1%,-10.6%
COc1ccc(N2C(=O)CCC2=O)cc1,-7.8%,0.25%,-7.7%,-6.15%,-9.9%,4.9%
Cc1c(-c2ccc(Cl)cc2)n[nH]c1-c1[nH]nc(-c2ccc(Cl)cc2)c1C,-2.3%,-1.95%,-26.1%,3.75%,-11.4%,-1.9%
CC(C)(C)OC(=O)CC1(O)CCCCC1,4.15%,-5.9%,-6.05%,4.75%,4%,8.05%
CCOP(=O)(OCC)/C(C#N)=C/c1c(C)[nH]c2ccccc12,0.5%,-10.8%,18.6%,13.4%,-7.45%,25.7%

SMILES,growth inhibition [1],growth inhibition [2],growth inhibition [3],growth inhibition [4],growth inhibition [5],growth inhibition [6]
N=C1N=Nc2nc(C(C(=O)c3cccc([N+](=O)[O-])c3Cl)c3nc4n(c3O)C(=N)N=N4)c(O)n21 (stereo unspecified),-2.65%,0.7%,13.8%,-23.5%,-0.15%,2.8%
CC12CCC(=O)C=C1CCC1C2C(=O)CC2(C)C1CCC2(O)C(=O)Cn1cc(F)c(=O)[nH]c1=O (stereo unspecified),12.1%,9.5%,32.8%,11.9%,-1.25%,6.5%
O=C(O)/N=N\C(=O)O,-36.9%,-23.9%,-19.4%,-5.05%,-26.4%,-27.2%
O=c1cc(-c2ccc(O)cc2)oc2cc(O)cc(O)c12,5.85%,-5.65%,-8.45%,-43.5%,-20.9%,-14.9%
CC(=O)Nc1ccccc1NC1CC(C)N(c2ccccc2)N1C(C)=O (stereo unspecified),-10.9%,-42.4%,-40.4%,-11.5%,-34.4%,1.05%
CC1=CC(=O)N(n2c(-c3ccccc3)n[nH]c2=O)C1=O,-26.9%,-12.9%,-4.45%,7.95%,-13.2%,5.3%
O=C1O/C(=C2/OC(=O)c3ccccc32)c2ccccc21,-8.05%,-7.95%,-3.75%,-44%,14.5%,-0.65%
Cc1nc2cc(Cl)ccc2s1,30.5%,2.8%,22.1%,18.4%,30.3%,26.2%
CS(=O)(=O)Nc1cccc(C(=O)O)c1,28.6%,-0.05%,14.8%,-2.85%,-28.9%,-23%
NOCc1ccc(OCc2ccccc2)cc1,5.75%,7.3%,-6.7%,-18.8%,-2.4%,-11.5%
COC(=O)CN(c1ccc(C#N)c2ccccc12)S(=O)(=O)c1ccccc1,32.4%,-2.35%,3.7%,-4.9%,4.25%,1.45%
COc1ccc2c(c1)C(=O)C(CO)C(C(=O)O)C2 (stereo unspecified),-13.1%,-17.1%,-1.15%,-24.6%,-3.5%,-24.8%
NC(Cc1ccsc1)C(=O)O (stereo unspecified),0.15%,10.7%,-22.7%,-45.2%,20.5%,-30.8%
CCOC(=O)COc1c(C)cccc1C,17.6%,5.45%,-2.5%,14.8%,32.5%,12.5%
O=C1NC(=O)C(c2ccc(C(=O)O)cc2)N1 (stereo unspecified),-12.8%,-10%,0.05%,8.45%,-5.5%,-2.25%
COc1ccc(-c2cn3c([nH]c(=O)c4cc(Br)ccc43)c2C#N)cc1,5.55%,-5.3%,-3.7%,-5.25%,2.2%,16.1%
CCCC(=O)Nc1cc(C(=O)O)cc([N+](=O)[O-])c1,2.05%,-15.6%,4.8%,-26.2%,22.5%,-4.45%
COc1cc(NCCCCCNC(C)C)c2nccc(C)c2c1,42.2%,43.1%,56.6%,28.6%,27.9%,50.5%
CCCCCCCOCC(=O)OC,3.6%,-0.7%,2%,-21.2%,10.2%,1.45%
CCCSc1cc(Cl)c(C)cc1S(=O)(=O)n1cc[nH]c1=O,11.9%,7.3%,9.15%,5.75%,13.3%,35.7%

# From PubChem BioAssay (NCI)
